Measurements reported in PubChem BioAssay (NCATS).
Records with an inconclusive call do not appear. The source made the active and inactive calls. Unless noted, the call rests on the fitted dose curve; in most records, active means well fitted curve in the direction sought with a large enough effect; inconclusive means small, poorly fitted or top-dose-only effect, or another doubt; inactive means no such curve, though single readings can be large; an effect the other way counts as inactive or inconclusive.

Columns and labels:
[1] = qHTS for Inhibitors of the Functional Ribonucleoprotein Complex (vRNP) of Lassa (LASV) Arenavirus: LASV Primary Screen - GLuc reporter signal (AID 1347082; calls by dose curve; tested in HEK293 reporter line; further: series mostly up to about 57 µM; nearly all actives have a fitted effect of over 60% in size)
[2] = qHTS for Inhibitors of the Functional Ribonucleoprotein Complex (vRNP) of Lassa (LASV) Arenavirus: Viability assay - alamar blue signal for LASV Primary Screen (AID 1347083; calls by dose curve; tested in HEK293 reporter line; further: series mostly up to about 57 µM; nearly all actives have a fitted effect of over 80% in size)
[3] = qHTS for Inhibitors of the Functional Ribonucleoprotein Complex (vRNP) of Lymphocytic Choriomeningitis Arenaviruses (LCMV): Viability assay - alamar blue signal for LCMV Primary Screen (AID 1347085; calls by dose curve; tested in HEK293 reporter line; further: series mostly up to about 57 µM; nearly all actives have a fitted effect of over 80% in size)
[4] = biological target: Nucleoprotein (Lymphocytic choriomeningitis virus (strain Armstrong)) (UniProt P09992); experiment: qHTS for Inhibitors of the Functional Ribonucleoprotein Complex (vRNP) of Lymphocytic Choriomeningitis Arenaviruses (LCMV): LCMV Primary Screen - GLuc reporter signal (AID 1347086; calls by dose curve; further: series mostly up to about 57 µM; nearly all actives have a fitted effect of over 70% in size)
Sequence of Nucleoprotein (Lymphocytic choriomeningitis virus (strain Armstrong)) (P09992 whole entry, looked up): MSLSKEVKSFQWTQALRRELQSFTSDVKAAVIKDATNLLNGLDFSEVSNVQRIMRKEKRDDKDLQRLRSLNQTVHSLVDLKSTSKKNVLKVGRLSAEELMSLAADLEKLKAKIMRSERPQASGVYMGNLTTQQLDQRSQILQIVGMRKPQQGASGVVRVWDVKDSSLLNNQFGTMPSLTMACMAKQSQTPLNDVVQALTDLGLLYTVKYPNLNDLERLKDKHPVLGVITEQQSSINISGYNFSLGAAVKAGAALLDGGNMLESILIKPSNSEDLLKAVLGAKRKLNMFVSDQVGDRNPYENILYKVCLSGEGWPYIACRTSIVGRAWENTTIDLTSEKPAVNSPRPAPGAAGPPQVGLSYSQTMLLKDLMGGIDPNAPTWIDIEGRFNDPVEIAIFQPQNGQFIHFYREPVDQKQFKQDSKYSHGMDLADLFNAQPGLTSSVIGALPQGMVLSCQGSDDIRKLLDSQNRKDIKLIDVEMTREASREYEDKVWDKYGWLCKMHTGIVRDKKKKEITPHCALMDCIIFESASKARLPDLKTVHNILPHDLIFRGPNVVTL

[5] = system: Zika virus NS2B-NS3 protease (linked construct); experiment: Primary screen NINDS Rhodamine qHTS for Zika virus inhibitors (AID 1347160); further: nearly all actives have a fitted effect of over 55% in size
Method in brief: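 Kinetic fluorescence (Ex 480 nm, Em 540 nm) over 15 min with 1.5 microM Rhodamine110 peptide and 25 nM linked protease.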

[6] = OV-KATE Cancer Cell Toxicity qHTS against the NCATS CANVASS Library (AID 1347345)
Method in brief: (§1)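 Following a 4 h pre-incubation of 1000 seeded cells, compounds were pinned in an 11-pnt dilution series and left for 72 h; viability then came from CellTiter-Glo.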

[7] = HPAF-II Cancer Cell Toxicity qHTS against the NCATS CANVASS Library (AID 1347346); further: series mostly up to about 38 µM; nearly all actives have a fitted effect of over 55% in size
Method in brief: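 HPAF-II cells at 1000 cells/well were treated with an 11-point concentration series for 72 hours at 37 degrees C. Viability read by CellTiter-Glo luminescence.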

[8] = OV-SAHO Cancer Cell Toxicity qHTS against the NCATS CANVASS Library (AID 1347348); further: series mostly up to about 38 µM; nearly all actives have a fitted effect of over 55% in size
Method in brief: as §1

[9] = SW1088 Cancer Cell Toxicity qHTS against the NCATS CANVASS Library (AID 1347350); further: nearly all actives have a fitted effect of over 75% in size
Method in brief: as §1

[10] = U-118MG Cancer Cell Toxicity qHTS against the NCATS CANVASS Library (AID 1347351); further: series mostly up to about 38 µM
Method in brief: as §1

[11] = A2780 Cisplatin Sensitive Ovarian Cancer Cell Toxicity qHTS against the NCATS CANVASS Library (AID 1347353); further: nearly all actives have a fitted effect of over 60% in size
Method in brief: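 A2780 cells, 750/well, settled 4 h at 37 °C, then treated with an 11-point compound series for 72 h. Viability was read as ATPLite luminescence after 10 min at room temperature, with bortezomib as control.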

[12] = HPAF-II 24hr Apoptosis Induction qHTS against the NCATS CANVASS Library (AID 1347356)
Method in brief: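 HPAF-II cells (500/well) exposed to compounds in 11-point series for 24 h at 37 degrees C; caspase-3/7 activity read by Caspase-Glo luminescence after 15 min at room temperature. Doxorubicin titration as control.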

[13] = HEK293 18hr Apoptosis Induction qHTS against the NCATS CANVASS Library (AID 1347357)
Method in brief: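 Caspase-3/7 luminescence (DEVD substrate, Caspase-Glo) after 18 h compound exposure of HEK293 cells, 500 cells/well; 11-point series; doxorubicin titration as control.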

[14] = HPAF-II 12hr Apoptosis Induction qHTS against the NCATS CANVASS Library (AID 1347358)
Method in brief: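 HPAF-II cells, 500/well in DMEM + 10% FBS, exposed 12 hours at 37 degrees C to compound (11-point). Caspase-Glo 3/7 added for 15 min at room temperature; luminescence reflects caspase-3/7 activity.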

[15] = HEK293 24hr Apoptosis Induction qHTS against the NCATS CANVASS Library (AID 1347359)
Method in brief: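 HEK293 cells, 500 per well, exposed to an 11-point compound series for 24 hours at 37 degrees C. Caspase 3/7 activity read by Caspase-Glo luminescence (DEVD substrate) after 15 min at room temperature.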

[16] = HPAF-II 18hr Apoptosis Induction qHTS against the NCATS CANVASS Library (AID 1347360)
Method in brief: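 Caspase-Glo 3/7 luminescence (DEVD substrate) after 15 min RT; HPAF-II, 500 cells/well, 18 h compound exposure at 37 degrees C, qHTS series; doxorubicin control 0.1nM - 4uM.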

[17] = HEK293 12hr Apoptosis Induction qHTS against the NCATS CANVASS Library (AID 1347361)
Method in brief: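 500 HEK293 cells/well; cpds pin-transferred, 11-pt conc series; 12 h, 37 degrees C/5% CO2; Caspase-Glo 3/7 added, 15 min RT dark; luminescence.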

[18] = system: NAD(P)H diaphorase (Clostridium kluyveri); experiment: Diaphorse counterscreen qHTS: Assay Interference Panel against the NCATS CANVASS Library (AID 1347362)
Method in brief: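 Clostridium kluyveri diaphorase in PBS + 0.01% Tween-20 preincubated 15 min with compounds. Resazurin and NADH then added for 5 min at room temperature in the dark; resorufin fluorescence read (ex 525, em 598).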

[19] = biological target: Luciferin 4-monooxygenase (Photinus pyralis) (UniProt P08659); experiment: Firefly luciferase counterscreen qHTS: Assay Interference Panel against the NCATS CANVASS Library (AID 1347363); further: series mostly up to about 57 µM
Sequence of Luciferin 4-monooxygenase (Photinus pyralis) (P08659 whole entry, looked up): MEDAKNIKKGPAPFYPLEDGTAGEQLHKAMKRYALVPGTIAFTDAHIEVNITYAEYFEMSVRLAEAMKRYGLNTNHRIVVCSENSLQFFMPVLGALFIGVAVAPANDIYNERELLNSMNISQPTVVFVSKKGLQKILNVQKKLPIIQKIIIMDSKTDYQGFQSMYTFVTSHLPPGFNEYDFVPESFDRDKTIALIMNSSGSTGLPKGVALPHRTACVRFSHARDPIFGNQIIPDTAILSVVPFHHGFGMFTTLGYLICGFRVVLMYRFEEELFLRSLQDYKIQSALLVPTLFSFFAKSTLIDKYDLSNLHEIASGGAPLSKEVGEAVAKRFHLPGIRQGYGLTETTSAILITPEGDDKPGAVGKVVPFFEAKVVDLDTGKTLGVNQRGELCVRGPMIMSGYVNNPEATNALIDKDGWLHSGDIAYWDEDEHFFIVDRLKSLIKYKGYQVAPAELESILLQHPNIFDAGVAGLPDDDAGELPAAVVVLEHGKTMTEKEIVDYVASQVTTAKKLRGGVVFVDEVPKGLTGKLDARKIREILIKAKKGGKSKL
Method in brief: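 Purified P. pyralis luciferase (0.04 ug/mL, 4x reagent) added to Tris-acetate buffer with 0.013 mM D-luciferin, 0.013 mM ATP and 13.3 mM Mg-acetate; compounds preincubated 15 min, then luminescence read after 5 min, RT.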

[20] = KB-8-5-11 Cancer Cell Toxicity qHTS against the NCATS CANVASS Library (AID 1347364); further: series mostly up to about 46 µM; nearly all actives have a fitted effect of over 75% in size
Method in brief: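 KB-8-5-11 cells, 500/well in DMEM + 10% FBS, given compounds in an 11-point series. Incubated 72 h at 37 °C. Viability by CellTiter-Glo luminescence. Confirmation also run with 1 uM tariquidar.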

[21] = SDT Cancer Cell Toxicity qHTS against the NCATS CANVASS Library (AID 1347365);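 further: SDT canine glioma cells 500 per well in 1536 well plates; series mostly up to about 46 µM; nearly all actives have a fitted effect of over 60% in size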
Method in brief: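 SDT dog glioma cells (500/well) exposed to an 11-point compound series for 72 hr at 37C, 5% CO2. Cytotoxicity read as ATP content by CellTiterGlo luminescence; bortezomib titration as control.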

[22] = qHTS for ATAD5 Agonist screened against the NCATS CANVASS Library (AID 1347367)
Method in brief: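 Luminescence read-out: ATAD5-driven luciferase in stably transfected HEK 293T cells, which rises post-transcriptionally with DNA damage. Cells were exposed 16hr at 37C to test compound; a CellTiter-Fluor fluorescence read (1hr) measured viability first.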

[23] = G06 Cancer Cell Toxicity qHTS against the NCATS CANVASS Library (AID 1347368); further: series mostly up to about 46 µM; nearly all actives have a fitted effect of over 60% in size
Method in brief: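 G06 dog glioma cells, 500 per well, exposed 72 hr at 37C, 5% CO2 to compounds in an 11-point series. Cytotoxicity read as ATP content by CellTiterGlo luminescence.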

Measured: Potency

NCCc1ccccc1
inactive: all assays above
